# Assay results taken from the supplement of paper PMC9254222.
# Whole data set: some 1,100 compounds, median “Wnt reporter firefly/Renilla luciferase ratio relative to plate median” near 1.1, cut for the highest 2% near 1.6. The sample as a whole holds a higher share of the highest values than the screen did.
# Tested on: HEK293T (UBE3A T485A transfected, BAR Wnt reporter)
# Assay: Wnt reporter firefly/Renilla luciferase ratio relative to plate median (fold (linear ratio)); higher = more Wnt/beta-catenin reporter activation
# Settings: 24 h
# Summary of the method: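 Wnt activity (firefly/Renilla ratio) and cell health (raw Renilla) were read with Dual-Glo luciferase and median-centred plate by plate. HEK293T cells, at 4500 cells/well in white 384-well plates with DMEM plus 10% FBS at 37°C and 5% CO2, carried a transfected BAR firefly luciferase Wnt reporter, TK-Renilla and an expression plasmid. The chemicals were applied by robot at 0.01–100 uM for 24 h, beginning four hours after transfection, and results were averaged across four biological replicates.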
SMILES,Wnt reporter firefly/Renilla luciferase ratio (concentration: 0.01 uM),Wnt reporter firefly/Renilla luciferase ratio (concentration: 0.1 uM),Wnt reporter firefly/Renilla luciferase ratio (concentration: 1 uM),Wnt reporter firefly/Renilla luciferase ratio (concentration: 10 uM),Wnt reporter firefly/Renilla luciferase ratio (concentration: 100 uM)
CCOC(=O)COc1cc(-c2nn(C)c(OC(F)F)c2Cl)c(F)cc1Cl [Pyraflufen-ethyl],1.13,1.63,1.05,1.09,1.13
Cc1cccc([N+](=O)[O-])c1 [3-Nitrotoluene],–,1.02,1.03,0.836,1.17
CCC(CC)Nc1c([N+](=O)[O-])cc(C)c(C)c1[N+](=O)[O-] [Pendimethalin],0.882,0.866,0.946,0.92,1.08
COc1nn(CSP(=S)(OC)OC)c(=O)s1 [Methidathion],1.41,1.74,1.33,1.56,0.818
CC(C)(OOC(C)(C)c1ccccc1)c1ccccc1 [Dicumyl peroxide],–,1.15,0.998,0.968,1.39
CCCCCOC(=O)c1ccccc1C(=O)OCCCCC [Dipentyl phthalate],–,1.06,1.36,1.14,1.15
N#CC(Br)Br [Dibromoacetonitrile],–,1.15,1.01,1.17,1.19
CC(C)N(C(=O)COc1nnc(C(F)(F)F)s1)c1ccc(F)cc1 [Flufenacet],0.973,0.746,0.898,0.605,0.254
"Cc1cc(C)cc(C)c1 [1,3,5-Trimethylbenzene]",–,1.01,1.15,1.05,1.12
COC(=O)Nc1nc2ccccc2[nH]1 [Carbendazim],–,1.09,1.16,0.661,0.13
CCC(C)c1cc([N+](=O)[O-])cc([N+](=O)[O-])c1O (configuration not stated) [Dinoseb],–,0.797,0.806,0.929,–
CCOC(=O)C(C)OC(=O)c1cc(Oc2ccc(C(F)(F)F)cc2Cl)ccc1[N+](=O)[O-] (configuration not stated) [Lactofen],1.04,1.3,1.14,1.16,0.261
O=[N+]([O-])c1c(Cl)c(Cl)c(Cl)c(Cl)c1Cl [Pentachloronitrobenzene],0.743,0.765,1,0.856,1.26
CCOP(=S)(Oc1ccc([N+](=O)[O-])cc1)c1ccccc1 (configuration not stated),–,1.05,1.07,0.965,0.846
COP(=S)(OC)Oc1ccc(SC)c(C)c1 [Fenthion],1.02,0.993,1.04,1.08,0.984
COC(=CC(N)=O)C(C)C(C=Cc1csc(-c2csc(C(C)C=CC=CC(C)C)n2)n1)OC (configuration not stated) [Myxothiazol],1.41,0.921,0.539,0.492,–
CCNc1nc(Cl)nc(NCC)n1 [Simazine],1,1.19,1.01,1.06,1.52
c1cc2ccc3cccc4ccc(c1)c2c34 [Pyrene],–,1.09,0.96,1.05,0.354
CNC(=O)ON=C(C)SC [Methomyl],0.847,1.08,1.03,0.996,1.19
CN(C)C(=S)SSC(=S)N(C)C [Thiram],1.62,1.39,1.06,1.24,–
N#Cc1cccnc1 [3-Pyridinecarbonitrile],–,0.974,1.13,1.25,1.35
COP(=S)(OC)SCn1nnc2ccccc2c1=O [Azinphos-methyl],1.01,0.911,0.978,0.89,0.837

SMILES,Wnt reporter firefly/Renilla luciferase ratio (concentration: 0.01 uM),Wnt reporter firefly/Renilla luciferase ratio (concentration: 0.1 uM),Wnt reporter firefly/Renilla luciferase ratio (concentration: 1 uM),Wnt reporter firefly/Renilla luciferase ratio (concentration: 10 uM),Wnt reporter firefly/Renilla luciferase ratio (concentration: 100 uM)
CC(C)=CC1C(C(=O)OCN2C(=O)C3=C(CCCC3)C2=O)C1(C)C (configuration not stated) [Tetramethrin],0.717,0.76,0.941,0.819,0.824
Nc1cc(Cl)cc(C(=O)O)c1Cl [Chloramben],–,1.14,1.12,1.34,1.49
c1ccc(N=Nc2ccccc2)cc1 [Azobenzene],–,1.35,1.05,1.38,1.1
CCC(C)(c1ccc(O)cc1)c1ccc(O)cc1 [Bisphenol B],–,1.11,0.969,0.999,0.0398
CCc1cccc(CC)c1N(COC)C(=O)CCl [Alachlor],0.923,0.977,0.938,0.799,0.366
O=[N+]([O-])C(Br)(CO)CO [Bronopol],–,1.17,1.15,1.07,–
N#CC(CCc1ccc(Cl)cc1)(Cn1cncn1)c1ccccc1 (configuration not stated) [Fenbuconazole],1.07,1.01,1.03,0.614,0.347
C=C(C)[C@H]1Cc2c(ccc3c2O[C@@H]2COc4cc(OC)c(OC)cc4[C@@H]2C3=O)O1 [Rotenone],0.948,0.675,0.7,0.862,–
CC(C)(C)c1ccc(O)cc1 [4-tert-Butylphenol],–,0.97,1.1,0.863,1.21
O=[N+]([O-])c1cc(C(F)(F)F)c(Cl)c([N+](=O)[O-])c1Nc1ncc(C(F)(F)F)cc1Cl [Fluazinam],0.902,0.969,1.24,0.338,–
CC(C)OC(=O)Nc1cccc(Cl)c1 [Chlorpropham],1.45,1.78,1.23,1.47,0.823
"Clc1ccc(Cl)cc1 [1,4-Dichlorobenzene]",–,1.45,0.934,1.1,1.39
COP(=O)(OC)O/C(C)=C/C(=O)N(C)C [Dicrotophos],1.29,1.12,1.1,0.957,1.09
CC(Oc1cccc(Cl)c1)C(=O)O (configuration not stated) [Cloprop],1.31,1.51,1.12,1.28,1.45
CS(=O)(=O)c1ccc(C(=O)C2C(=O)CCCC2=O)c([N+](=O)[O-])c1 [Mesotrione],1.7,1.82,0.968,1.14,1.16
COc1ccc(C)cc1N [2-Methoxy-5-methylaniline],–,1.14,1.31,1.26,1.29
C=CCc1ccc2c(c1)OCO2 [Safrole],–,1.26,1.37,0.895,1.23
c1ccc2c(c1)oc1ccccc12 [Dibenzofuran],–,1.04,0.95,1.02,1.15
Cc1c(COC(=O)[C@H]2[C@@H](/C=C(\Cl)C(F)(F)F)C2(C)C)cccc1-c1ccccc1 [Bifenthrin],0.843,1.35,1.11,0.982,0.325
CCc1nn(C)c(C(=O)NCc2ccc(C(C)(C)C)cc2)c1Cl [Tebufenpyrad],0.583,0.632,0.279,0.218,0.51
Nc1nc(N)nc(NC2CC2)n1 [Cyromazine],1.01,1.18,0.955,1.02,1.22
CN1COCN(Cc2cnc(Cl)s2)C1=N[N+](=O)[O-] [Thiamethoxam],1.14,1.19,1.01,0.971,1.2

SMILES,Wnt reporter firefly/Renilla luciferase ratio (concentration: 0.01 uM),Wnt reporter firefly/Renilla luciferase ratio (concentration: 0.1 uM),Wnt reporter firefly/Renilla luciferase ratio (concentration: 1 uM),Wnt reporter firefly/Renilla luciferase ratio (concentration: 10 uM),Wnt reporter firefly/Renilla luciferase ratio (concentration: 100 uM)
C=CC(N)=O [Acrylamide],–,0.86,0.905,0.839,1.1
COC(=O)C(C)Oc1ccc(Oc2ccc(Cl)cc2Cl)cc1 (configuration not stated) [Diclofop-methyl],1.1,1.28,1.98,1.27,1.29
CS(=O)(=O)c1cc(C(F)(F)F)ccc1C(=O)c1cnoc1C1CC1 [Isoxaflutole],1.11,1.4,1.02,1.36,1.45
C[n+]1ccc(-c2cc[n+](C)cc2)cc1 [Paraquat],1.31,1.36,1.06,1.01,1.77
O=C(O)C1C(C(=O)O)C2(Cl)C(Cl)=C(Cl)C1(Cl)C2(Cl)Cl (configuration not stated) [Chlorendic acid],–,0.978,1.1,0.935,1.03
Oc1ccc(Cl)cc1Cc1ccccc1 [Clorophene],0.901,1.05,1.07,0.943,–
CCOP(=O)(OCC)Oc1nc(Cl)c(Cl)cc1Cl [Chlorpyrifos oxon],0.967,0.876,1.02,0.861,0.591
C[C@]12C=CC3=C4CCC(=O)C=C4CC[C@H]3[C@@H]1CC[C@@H]2O [17beta-Trenbolone],–,1.08,1.18,0.938,0.146
O=C(Nc1ccccc1)Nc1ccnc(Cl)c1 [Forchlorfenuron],1.1,1.16,0.957,0.694,–
CCC(=NOC/C=C/Cl)C1=C(O)CC(C2CCOCC2)CC1=O (configuration not stated) [Tepraloxydim],0.655,0.79,1.12,1.08,1.18
CC(=O)N=C1C=CC(=O)C=C1,0.925,1.17,1,0.923,1.08
CO/N=C(/C1=NOCCO1)c1ccccc1Oc1ncnc(Oc2ccccc2Cl)c1F [Fluoxastrobin],1.16,1.27,0.946,0.315,1.23
"CCCCCCCCCc1ccc(O)cc1 [4-Nonylphenol, branched]",–,1.17,1.09,0.969,1.71
Nc1ccc2ccccc2c1 [2-Naphthylamine],–,0.991,0.869,0.998,0.629
"Clc1ccc(Cl)c(Cl)c1 [1,2,4-Trichlorobenzene]",–,0.911,0.886,1.04,1.57
"Oc1ccc(Cl)cc1Cl [2,4-Dichlorophenol]",–,1.06,1.15,1.36,1.47
CCCCCCCCCc1ccc(O)cc1 [4-Nonylphenol],–,0.995,0.971,1.16,0.953
CCCCC(O)(Cn1cncn1)c1ccc(Cl)cc1Cl (configuration not stated) [Hexaconazole],0.917,0.897,1,0.919,0.397
CCOP(=S)(OCC)SCSC(C)(C)C [Terbufos],–,1.28,1.01,1.16,1.27
Nc1cc2c3c(c1)C(c1ccccc1)=N[C@@H](NC(=O)c1cccnc1)C(=O)N3CC2,–,1.19,0.977,1.24,0.802
Cc1ccccc1O [o-Cresol],–,1.01,0.966,1.1,1.15
